Source: PMC11006913

Legend:
Assay in all cases: PBM; 200 nM protein, PBS
Conditions in all cases: dsDNA, one strand shown
MSX2 [1] = biological target: MSX2 (Homo sapiens, UniProt P35548 130-214, R199I)
MSX2 [2] = biological target: MSX2 (Homo sapiens, UniProt P35548 130-214)
MSX2 [3] = biological target: MSX2 (Homo sapiens, UniProt P35548 130-214, F161Y)
VAX1 [4] = biological target: VAX1 (Homo sapiens, UniProt Q5SQQ9 86-172)
VAX1 [5] = biological target: VAX1 (Homo sapiens, UniProt Q5SQQ9 86-172, T142I)
VAX1 (Homo sapiens, UniProt Q5SQQ9 86-172, T142I), sequence (Q5SQQ9 86-172 T142I): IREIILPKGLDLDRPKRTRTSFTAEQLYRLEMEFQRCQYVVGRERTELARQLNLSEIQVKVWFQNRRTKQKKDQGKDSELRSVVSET

VAX1 [6] = biological target: VAX1 (Homo sapiens, UniProt Q5SQQ9 86-172, K157R)
VAX1 (Homo sapiens, UniProt Q5SQQ9 86-172, K157R), sequence (Q5SQQ9 86-172 K157R): as the sequence (Q5SQQ9 86-172 T142I) above, with I57T, K72R counted along it

PROP1 [7] = biological target: PROP1 (Homo sapiens, UniProt O75360 56-141)
PROP1 (Homo sapiens, UniProt O75360 56-141), sequence (O75360 56-141): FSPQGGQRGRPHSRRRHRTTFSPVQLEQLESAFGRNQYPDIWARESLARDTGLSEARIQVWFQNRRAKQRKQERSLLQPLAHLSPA

PROP1 [8] = biological target: PROP1 (Homo sapiens, UniProt O75360 56-141, R99H)
PROP1 (Homo sapiens, UniProt O75360 56-141, R99H), sequence (O75360 56-141 R99H): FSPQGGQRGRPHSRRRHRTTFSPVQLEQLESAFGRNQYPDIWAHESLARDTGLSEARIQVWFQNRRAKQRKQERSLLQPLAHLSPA

PROP1 [9] = biological target: PROP1 (Homo sapiens, UniProt O75360 56-141, F88S)
PROP1 (Homo sapiens, UniProt O75360 56-141, F88S), sequence (O75360 56-141 F88S): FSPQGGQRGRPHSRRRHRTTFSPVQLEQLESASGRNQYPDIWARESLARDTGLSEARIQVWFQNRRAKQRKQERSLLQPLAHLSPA

ALX1 [10] = biological target: ALX1 (Homo sapiens, UniProt Q15699 118-204, L144V)
ALX1 (Homo sapiens, UniProt Q15699 118-204, L144V), sequence (Q15699 118-204 L144V): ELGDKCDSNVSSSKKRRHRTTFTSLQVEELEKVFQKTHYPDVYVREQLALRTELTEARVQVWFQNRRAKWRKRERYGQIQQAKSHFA

ALX1 [11] = biological target: ALX1 (Homo sapiens, UniProt Q15699 118-204, L144R)
ALX1 (Homo sapiens, UniProt Q15699 118-204, L144R), sequence (Q15699 118-204 L144R): as the sequence (Q15699 118-204 L144V) above, with V27R counted along it

ALX1 [12] = biological target: ALX1 (Homo sapiens, UniProt Q15699 118-204)
ALX1 (Homo sapiens, UniProt Q15699 118-204), sequence (Q15699 118-204): as the sequence (Q15699 118-204 L144V) above, with V27L counted along it

NKX3-2 [13] = biological target: NKX3-2 (Homo sapiens, UniProt P78367 192-278, P234S)
NKX3-2 (Homo sapiens, UniProt P78367 192-278, P234S), sequence (P78367 192-278 P234S): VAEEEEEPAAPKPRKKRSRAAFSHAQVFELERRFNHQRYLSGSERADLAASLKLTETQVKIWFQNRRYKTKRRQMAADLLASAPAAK

NKX3-2 [14] = biological target: NKX3-2 (Homo sapiens, UniProt P78367 192-278)
NKX3-2 (Homo sapiens, UniProt P78367 192-278), sequence (P78367 192-278): as the sequence (P78367 192-278 P234S) above, with S43P counted along it

PITX2 = PITX2 (Homo sapiens, UniProt Q99697 72-157)
ALX3 [15] = biological target: ALX3 (Homo sapiens, UniProt O95076 139-225, N203Q)
ALX3 (Homo sapiens, UniProt O95076 139-225, N203Q), sequence (O95076 139-225 N203Q): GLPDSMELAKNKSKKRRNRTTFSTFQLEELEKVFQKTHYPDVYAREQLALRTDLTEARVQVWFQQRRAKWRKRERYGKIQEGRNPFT

ALX3 [16] = biological target: ALX3 (Homo sapiens, UniProt O95076 139-225)
ALX3 (Homo sapiens, UniProt O95076 139-225), sequence (O95076 139-225): as the sequence (O95076 139-225 N203Q) above, with Q65N counted along it

ALX3 [17] = biological target: ALX3 (Homo sapiens, UniProt O95076 139-225, L168Q)
ALX3 (Homo sapiens, UniProt O95076 139-225, L168Q), sequence (O95076 139-225 L168Q): as the sequence (O95076 139-225 N203Q) above, with L30Q, Q65N counted along it

ALX3 [18] = biological target: ALX3 (Homo sapiens, UniProt O95076 139-225, L168V)
ALX3 (Homo sapiens, UniProt O95076 139-225, L168V), sequence (O95076 139-225 L168V): as the sequence (O95076 139-225 N203Q) above, with L30V, Q65N counted along it

ALX3 [19] = biological target: ALX3 (Homo sapiens, UniProt O95076 139-225, N203S)
ALX3 (Homo sapiens, UniProt O95076 139-225, N203S), sequence (O95076 139-225 N203S): as the sequence (O95076 139-225 N203Q) above, with Q65S counted along it

MSX2 (Homo sapiens, UniProt P35548 130-214, R199I), sequence (P35548 130-214 R199I): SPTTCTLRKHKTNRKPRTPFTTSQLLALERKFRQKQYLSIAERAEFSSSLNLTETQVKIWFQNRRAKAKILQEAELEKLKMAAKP
MSX2 (Homo sapiens, UniProt P35548 130-214), sequence (P35548 130-214): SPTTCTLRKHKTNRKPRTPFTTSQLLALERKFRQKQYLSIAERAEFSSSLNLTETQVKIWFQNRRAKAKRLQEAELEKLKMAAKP
MSX2 (Homo sapiens, UniProt P35548 130-214, F161Y), sequence (P35548 130-214 F161Y): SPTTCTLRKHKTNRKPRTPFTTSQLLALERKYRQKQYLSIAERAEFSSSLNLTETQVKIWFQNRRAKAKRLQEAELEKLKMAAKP
VAX1 (Homo sapiens, UniProt Q5SQQ9 86-172), sequence (Q5SQQ9 86-172): as the sequence (Q5SQQ9 86-172 T142I) above, with I57T counted along it

Sequence: GCCAGGAC
- binding signal (MSX2 [1]): 9.69 upbm affinity estimate (log intensity, higher = more binding, comparable within an allelic series)
- binding signal (MSX2 [2]): 9.71 upbm affinity estimate (log intensity, higher = more binding, comparable within an allelic series)
- binding signal (MSX2 [3]): 9.76 upbm affinity estimate (log intensity, higher = more binding, comparable within an allelic series)

Sequence: AGCCCACC
- binding signal (MSX2 [1]): 9.45 upbm affinity estimate (log intensity, higher = more binding, comparable within an allelic series)
- binding signal (MSX2 [2]): 9.52 upbm affinity estimate (log intensity, higher = more binding, comparable within an allelic series)
- binding signal (MSX2 [3]): 9.47 upbm affinity estimate (log intensity, higher = more binding, comparable within an allelic series)

Sequence: GAGCCGAC
- binding signal (MSX2 [1]): 9.44 upbm affinity estimate (log intensity, higher = more binding, comparable within an allelic series)
- binding signal (MSX2 [2]): 9.46 upbm affinity estimate (log intensity, higher = more binding, comparable within an allelic series)
- binding signal (VAX1 [4]): 7.12 upbm affinity estimate (log intensity, higher = more binding, comparable within an allelic series)
- binding signal (MSX2 [3]): 9.31 upbm affinity estimate (log intensity, higher = more binding, comparable within an allelic series)
- binding signal (VAX1 [5]): 7.21 upbm affinity estimate (log intensity, higher = more binding, comparable within an allelic series)
- binding signal (VAX1 [6]): 7.3 upbm affinity estimate (log intensity, higher = more binding, comparable within an allelic series)

Sequence: AAATATTT
- binding signal (MSX2 [1]): 10.7 upbm affinity estimate (log intensity, higher = more binding, comparable within an allelic series)
- binding signal (MSX2 [2]): 11.1 upbm affinity estimate (log intensity, higher = more binding, comparable within an allelic series)
- binding signal (MSX2 [3]): 11 upbm affinity estimate (log intensity, higher = more binding, comparable within an allelic series)

Sequence: CCCCTACG
- binding signal (MSX2 [1]): 9.54 upbm affinity estimate (log intensity, higher = more binding, comparable within an allelic series)
- binding signal (MSX2 [2]): 9.48 upbm affinity estimate (log intensity, higher = more binding, comparable within an allelic series)
- binding signal (MSX2 [3]): 9.63 upbm affinity estimate (log intensity, higher = more binding, comparable within an allelic series)

Sequence: CCTGTGCC
- binding signal (MSX2 [1]): 9.49 upbm affinity estimate (log intensity, higher = more binding, comparable within an allelic series)
- binding signal (MSX2 [2]): 9.41 upbm affinity estimate (log intensity, higher = more binding, comparable within an allelic series)
- binding signal (PROP1 [7]): 6.6 upbm affinity estimate (log intensity, higher = more binding, comparable within an allelic series)
- binding signal (PROP1 [8]): 6.69 upbm affinity estimate (log intensity, higher = more binding, comparable within an allelic series)
- binding signal (PROP1 [9]): 6.62 upbm affinity estimate (log intensity, higher = more binding, comparable within an allelic series)
- binding signal (MSX2 [3]): 9.42 upbm affinity estimate (log intensity, higher = more binding, comparable within an allelic series)

Sequence: GAGGTGGC
- binding signal (MSX2 [1]): 9.4 upbm affinity estimate (log intensity, higher = more binding, comparable within an allelic series)
- binding signal (ALX1 [10]): 6.34 upbm affinity estimate (log intensity, higher = more binding, comparable within an allelic series)
- binding signal (ALX1 [11]): 6.43 upbm affinity estimate (log intensity, higher = more binding, comparable within an allelic series)
- binding signal (MSX2 [2]): 9.42 upbm affinity estimate (log intensity, higher = more binding, comparable within an allelic series)
- binding signal (MSX2 [3]): 9.41 upbm affinity estimate (log intensity, higher = more binding, comparable within an allelic series)
- binding signal (ALX1 [12]): 6.4 upbm affinity estimate (log intensity, higher = more binding, comparable within an allelic series)

Sequence: AGCGCCGG
- binding signal (MSX2 [1]): 9.57 upbm affinity estimate (log intensity, higher = more binding, comparable within an allelic series)
- binding signal (MSX2 [2]): 9.53 upbm affinity estimate (log intensity, higher = more binding, comparable within an allelic series)
- binding signal (MSX2 [3]): 9.52 upbm affinity estimate (log intensity, higher = more binding, comparable within an allelic series)

Sequence: CCTTGCCG
- binding signal (ALX1 [10]): 6.69 upbm affinity estimate (log intensity, higher = more binding, comparable within an allelic series)
- binding signal (ALX1 [11]): 6.58 upbm affinity estimate (log intensity, higher = more binding, comparable within an allelic series)
- binding signal (ALX1 [12]): 6.55 upbm affinity estimate (log intensity, higher = more binding, comparable within an allelic series)

Sequence: ACATTTAG
- binding signal (ALX1 [10]): 8.38 upbm affinity estimate (log intensity, higher = more binding, comparable within an allelic series)
- binding signal (ALX1 [11]): 8.16 upbm affinity estimate (log intensity, higher = more binding, comparable within an allelic series)
- binding signal (ALX1 [12]): 8.56 upbm affinity estimate (log intensity, higher = more binding, comparable within an allelic series)

Sequence: CGCCGACC
- binding signal (MSX2 [1]): 9.46 upbm affinity estimate (log intensity, higher = more binding, comparable within an allelic series)
- binding signal (MSX2 [2]): 9.28 upbm affinity estimate (log intensity, higher = more binding, comparable within an allelic series)
- binding signal (MSX2 [3]): 9.4 upbm affinity estimate (log intensity, higher = more binding, comparable within an allelic series)
- binding signal (NKX3-2 [13]): 10.4 upbm affinity estimate (log intensity, higher = more binding, comparable within an allelic series)
- binding signal (NKX3-2 [14]): 10.4 upbm affinity estimate (log intensity, higher = more binding, comparable within an allelic series)

Sequence: CACGCTCG
- binding signal (ALX1 [10]): 6.33 upbm affinity estimate (log intensity, higher = more binding, comparable within an allelic series)
- binding signal (PITX2): 7.92 upbm affinity estimate (log intensity, higher = more binding, comparable within an allelic series)
- binding signal (ALX1 [11]): 6.26 upbm affinity estimate (log intensity, higher = more binding, comparable within an allelic series)
- binding signal (ALX1 [12]): 6.3 upbm affinity estimate (log intensity, higher = more binding, comparable within an allelic series)

Sequence: CCGGGCCG
- binding signal (ALX1 [10]): 6.6 upbm affinity estimate (log intensity, higher = more binding, comparable within an allelic series)
- binding signal (ALX3 [15]): 7.72 upbm affinity estimate (log intensity, higher = more binding, comparable within an allelic series)
- binding signal (ALX1 [11]): 6.56 upbm affinity estimate (log intensity, higher = more binding, comparable within an allelic series)
- binding signal (ALX3 [16]): 7.76 upbm affinity estimate (log intensity, higher = more binding, comparable within an allelic series)
- binding signal (ALX3 [17]): 7.74 upbm affinity estimate (log intensity, higher = more binding, comparable within an allelic series)
- binding signal (ALX3 [18]): 7.65 upbm affinity estimate (log intensity, higher = more binding, comparable within an allelic series)
- binding signal (ALX1 [12]): 6.37 upbm affinity estimate (log intensity, higher = more binding, comparable within an allelic series)
- binding signal (ALX3 [19]): 7.67 upbm affinity estimate (log intensity, higher = more binding, comparable within an allelic series)

Sequence: AGAAGGGC
- binding signal (ALX1 [10]): 6.58 upbm affinity estimate (log intensity, higher = more binding, comparable within an allelic series)
- binding signal (ALX1 [11]): 6.68 upbm affinity estimate (log intensity, higher = more binding, comparable within an allelic series)
- binding signal (ALX1 [12]): 6.45 upbm affinity estimate (log intensity, higher = more binding, comparable within an allelic series)

Sequence: GAGGAGCC
- binding signal (ALX1 [10]): 6.5 upbm affinity estimate (log intensity, higher = more binding, comparable within an allelic series)
- binding signal (ALX1 [11]): 6.54 upbm affinity estimate (log intensity, higher = more binding, comparable within an allelic series)
- binding signal (ALX1 [12]): 6.27 upbm affinity estimate (log intensity, higher = more binding, comparable within an allelic series)

Sequence: CTAGCTGC
- binding signal (ALX1 [10]): 6.42 upbm affinity estimate (log intensity, higher = more binding, comparable within an allelic series)
- binding signal (ALX1 [11]): 6.45 upbm affinity estimate (log intensity, higher = more binding, comparable within an allelic series)
- binding signal (ALX1 [12]): 6.31 upbm affinity estimate (log intensity, higher = more binding, comparable within an allelic series)

Sequence: CGGGTTCC
- binding signal (ALX1 [10]): 6.36 upbm affinity estimate (log intensity, higher = more binding, comparable within an allelic series)
- binding signal (ALX1 [11]): 6.23 upbm affinity estimate (log intensity, higher = more binding, comparable within an allelic series)
- binding signal (ALX1 [12]): 6.28 upbm affinity estimate (log intensity, higher = more binding, comparable within an allelic series)

Sequence: ATATTGTC
- binding signal (ALX1 [10]): 8.09 upbm affinity estimate (log intensity, higher = more binding, comparable within an allelic series)
- binding signal (ALX1 [11]): 8.02 upbm affinity estimate (log intensity, higher = more binding, comparable within an allelic series)
- binding signal (ALX1 [12]): 8 upbm affinity estimate (log intensity, higher = more binding, comparable within an allelic series)

Sequence: ATTAAGAA
- binding signal (MSX2 [1]): 11.3 upbm affinity estimate (log intensity, higher = more binding, comparable within an allelic series)
- binding signal (MSX2 [2]): 12 upbm affinity estimate (log intensity, higher = more binding, comparable within an allelic series)
- binding signal (MSX2 [3]): 11.7 upbm affinity estimate (log intensity, higher = more binding, comparable within an allelic series)

Sequence: CCACTGGC
- binding signal (MSX2 [1]): 9.65 upbm affinity estimate (log intensity, higher = more binding, comparable within an allelic series)
- binding signal (MSX2 [2]): 9.69 upbm affinity estimate (log intensity, higher = more binding, comparable within an allelic series)
- binding signal (MSX2 [3]): 9.68 upbm affinity estimate (log intensity, higher = more binding, comparable within an allelic series)

Sequence: CGACAATA
- binding signal (MSX2 [1]): 10.5 upbm affinity estimate (log intensity, higher = more binding, comparable within an allelic series)
- binding signal (MSX2 [2]): 11 upbm affinity estimate (log intensity, higher = more binding, comparable within an allelic series)
- binding signal (MSX2 [3]): 10.9 upbm affinity estimate (log intensity, higher = more binding, comparable within an allelic series)

Sequence: ATGTGTAA
- binding signal (ALX1 [10]): 8.64 upbm affinity estimate (log intensity, higher = more binding, comparable within an allelic series)
- binding signal (ALX1 [11]): 8.5 upbm affinity estimate (log intensity, higher = more binding, comparable within an allelic series)
- binding signal (ALX1 [12]): 8.88 upbm affinity estimate (log intensity, higher = more binding, comparable within an allelic series)

Sequence: CCTTTAAC
- binding signal (ALX1 [10]): 8.41 upbm affinity estimate (log intensity, higher = more binding, comparable within an allelic series)
- binding signal (ALX1 [11]): 8.36 upbm affinity estimate (log intensity, higher = more binding, comparable within an allelic series)
- binding signal (ALX1 [12]): 8.65 upbm affinity estimate (log intensity, higher = more binding, comparable within an allelic series)

Sequence: ATTATAAC
- binding signal (ALX1 [10]): 10.3 upbm affinity estimate (log intensity, higher = more binding, comparable within an allelic series)
- binding signal (ALX3 [15]): 8.52 upbm affinity estimate (log intensity, higher = more binding, comparable within an allelic series)
- binding signal (ALX1 [11]): 9.95 upbm affinity estimate (log intensity, higher = more binding, comparable within an allelic series)
- binding signal (ALX1 [12]): 10.6 upbm affinity estimate (log intensity, higher = more binding, comparable within an allelic series)

Sequence: CCGGGGAG
- binding signal (ALX1 [10]): 6.03 upbm affinity estimate (log intensity, higher = more binding, comparable within an allelic series)
- binding signal (ALX1 [11]): 6.12 upbm affinity estimate (log intensity, higher = more binding, comparable within an allelic series)
- binding signal (NKX3-2 [13]): 10.5 upbm affinity estimate (log intensity, higher = more binding, comparable within an allelic series)
- binding signal (ALX1 [12]): 5.94 upbm affinity estimate (log intensity, higher = more binding, comparable within an allelic series)
- binding signal (NKX3-2 [14]): 10.5 upbm affinity estimate (log intensity, higher = more binding, comparable within an allelic series)

Sequence: CGCCGAGA
- binding signal (ALX1 [10]): 6.15 upbm affinity estimate (log intensity, higher = more binding, comparable within an allelic series)
- binding signal (ALX1 [11]): 6.32 upbm affinity estimate (log intensity, higher = more binding, comparable within an allelic series)
- binding signal (ALX1 [12]): 6.31 upbm affinity estimate (log intensity, higher = more binding, comparable within an allelic series)

Sequence: ATGGAAAT
- binding signal (MSX2 [1]): 10.4 upbm affinity estimate (log intensity, higher = more binding, comparable within an allelic series)
- binding signal (MSX2 [2]): 10.7 upbm affinity estimate (log intensity, higher = more binding, comparable within an allelic series)
- binding signal (MSX2 [3]): 10.6 upbm affinity estimate (log intensity, higher = more binding, comparable within an allelic series)

Sequence: GAACACCC
- binding signal (MSX2 [1]): 9.57 upbm affinity estimate (log intensity, higher = more binding, comparable within an allelic series)
- binding signal (MSX2 [2]): 9.63 upbm affinity estimate (log intensity, higher = more binding, comparable within an allelic series)
- binding signal (MSX2 [3]): 9.59 upbm affinity estimate (log intensity, higher = more binding, comparable within an allelic series)
